Experimental data reported in PubChem BioAssay AID2240 (Broad Institute, 2010).
The campaign covered roughly 37,000 compounds. About 100 (0.27%) were called active. This is one part of a sample in which actives are shown more often than they occur. Rule as the data show it: active = inhibition above about 85%; inconclusive = no clear call, values can overlap the other calls; inactive = below about 68%.

assay: blocks MITF activity, primary screen, MITF inhibitor project, cell-based, luminescence (AID 2240); conditions: TRPM1 promoter luciferase, 24 h, stronger effect = higher value, concentration not given here;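 also: human melanocyte line stably carrying TRPM1 promoter luciferase reporter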

Structure (SMILES)	inhibition
CS(=O)(=O)N(CC(=O)Nc1ccc(Br)cc1)c1cc(Cl)c(Cl)cc1Cl	-6.97% (inactive)
Cc1ccc(-c2nnc(Nc3ccc(C(=O)N(C)C)cc3)c3ccccc23)cc1S(N)(=O)=O	-20.2% (inactive)
COc1ccc(NC(=O)Nc2ccc3c(c2)CC(=O)N([C@@H](C)CO)C[C@H](C)[C@@H](CN(C)Cc2ccc4c(c2)OCO4)O3)cc1	-13.4% (inactive)
CC1(C)Cc2c(sc3ncn4nc(COc5ccc(Cl)cc5)nc4c23)C(C)(C)N1	6.06% (inactive)
O=[N+]([O-])c1ccccc1-c1ccc(CN2CCN3CCCC3C2C2CCCCC2)o1 (centres undefined)	-7.52% (inactive)
C[C@H]1CN([C@@H](C)CO)C(=O)c2cc(NS(C)(=O)=O)ccc2O[C@@H]1CN(C)S(=O)(=O)c1ccc(Cl)cc1	-7.11% (inactive)
COc1ccc(S(=O)(=O)Nc2ccc3c(c2)C(=O)N([C@@H](C)CO)C[C@@H](C)[C@@H](CN(C)S(C)(=O)=O)O3)cc1	2.87% (inactive)
O=C(CSc1nccc(=O)[nH]1)Nc1cccc(Br)c1	-6.51% (inactive)
NC(=S)c1cnn2c(C(F)(F)F)cc(C(F)(F)F)nc12	6.61% (inactive)
O=C(OC1=CC(=O)c2cccc3cccc1c23)c1ccccc1	26.1% (inactive)
COc1ccc(C)cc1S(=O)(=O)N1CCCC(C(=O)Nc2ccccc2C(F)(F)F)C1 (centres undefined)	4.41% (inactive)
C[C@@H]1CN([C@@H](C)CO)C(=O)c2cc(NC(=O)CCN3CCOCC3)ccc2O[C@@H]1CN(C)S(=O)(=O)c1ccccc1	-5.16% (inactive)
Cc1cc(C)c(C)c(Oc2coc3cc(OCC(=O)Nc4ccccc4Cl)ccc3c2=O)c1	-3.54% (inactive)
COc1ccc(C)cc1NC(=O)CSc1nc(SC)ns1	32.4% (inactive)
CCCCn1c(O)c(C#N)c(C)cc1=O	-16.6% (inactive)
O=C(CCn1nc(-c2ccc(Cl)cc2)c2ccccc2c1=O)Nc1cccc(C(F)(F)F)c1	4.42% (inactive)
CC(=O)c1c(C)nn(CC(O)COc2ccc3cc(Br)ccc3c2)c1C (centres undefined)	50.6% (inactive)
C[C@H]1CN([C@@H](C)CO)C(=O)Cc2cc(NC(=O)Nc3ccc(F)cc3)ccc2O[C@H]1CN(C)C(=O)Nc1ccc(C(F)(F)F)cc1	-15.8% (inactive)
C[C@@H]1CCCCO[C@@H](CN(C)C(=O)CCC(F)(F)F)[C@@H](C)CN([C@H](C)CO)C(=O)c2cc(NC(=O)Nc3ccccc3)ccc2O1	-11.3% (inactive)
